Activity calls are given as the source filed them. The calls were made as follows: active = hit-call score of the fitted dose curve at least 0.9, where 1 is the maximum; inactive = score below 0.9.
Test: CEETOX_H295R_CORTIC: CeeTox H295R High-throughput Steroidogenesis Assay for Corticosterone (CORTIC) (AID 2283437);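 also: corticosterone secreted into medium quantified by mass spectrometry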
Conditions: actives raise or lower the signal
Protocol: CEETOX_H295R is a cell-based, multiplexed-readout assay that uses H295R, a human adrenal gland cell line, with measurements taken at 48 hours after chemical dosing in a 96-well plate.CEETOX_H295R_CORTIC is one of 23 assay component(s) measured or calculated from the CEETOX_H295R assay. It is designed to make measurements of hormone induction, a form of inducible reporter, as detected with absorbance signals by HPLC-MS-MS technology.Data from the assay component CEETOX_H295R_CORTIC was analyzed into 1 assay endpoint. This assay endpoint, CEETOX_H295R_CORTIC, was analyzed with bidirectional fitting relative to DMSO as the negative control and baseline of activity. Using a type of inducible reporter, gain or loss-of-signal activity using HPLC-MS-MS was used to understand synthesis of Corticosterone in H295R cell line at 48hr of chemical exposure. To generalize the intended target to other relatable targets, this assay endpoint is annotated to the steroid hormone intended target family, where the subfamily is glucocorticoids.
Cell culture and media preparation procedures were conducted in accordance with OECD Test No. 456 guidelines, with minor modifications. H295R cells (ATCC CRL-2128) were expanded for 5 passages and frozen in batches in liquid nitrogen. Prior to the steroidogenesis assay, H295R cells were thawed and passed at least 4 times. The maximum passage was 10. Cells were maintained in a 1:1 mixture of DMEM/F12 supplemented with 5ml/L ITS+ Premix (BD Bioscience) and 12.5 ml/L Nu-Serum (BD Bioscience). After seeding cells into 96-well plates at 50-60% confluency, cells were allowed to adhere overnight. Prior to chemical testing, culture medium was replaced with 175 uL medium containing 10 uM forskolin to stimulate steroidogenesis for 48 hours. Following prestimulation, forskolin medium was replaced with medium containing test chemical solubilized in DMSO (ensuring a final concentration of 0.1% DMSO). Test chemicals were incubated for 48 hours, then the medium was removed and split into 2 vials containing approximately 75uL each, and stored at -80 C prior to hormone analysis. For steroid quantification, media samples were shipped to OpAns, LLC (Durham, NC) on dry ice, and samples were thawed to room temperature prior to liquid-liquid extraction. Steroid hormones were extracted from media samples using methyl tertbutyl ether (MTBE). An extra derivatization with dansyl chloride was included for estrogen (estrone and estradiol) detection only. Steroid hormones were separated by HPLC, eluted using a reverse phase C18 gradient with electrospray positive ionization, followed by quantification by tandem mass spectrometry (MS/MS). Data were acquired on a MassHunter Workstation Acquisition version B03.01 (Agilent Technologies, Inc.) and processed using MassHunter Quantitative Analysis for QQQ. Accuracy was determined for each hormone analyte from 3 standards to determine upper and lower limits of quantification (ULOQ and LLOQ, respectively) using a 7-point standard curve. Precision and accuracy of the extraction and quantification methods were calculated as the percent relative standard deviation (%RSD) of the spiked standards and percent spiked standard recovered, respectively. […] Test medium was removed following chemical exposure, and cell viability was evaluated in the same wells by MTT. MTT procedures were as follows: after removal of test medium, 500 uL of 0.5 mg/ml of 3-[4,5-dimethylthiazol-2-y]2,5-diphenyltetrazoliumbromide solution was added to the cells. Following a 4-hour incubation at 37 C and 5% CO2 to allow formazan-crystal formation, the MTT solution was removed and blue formazan salt crystals were solubilized using 500uL anhydrous isopropanol with shaking for 20 minutes. Absorbance was read at 570 and 650nm using a Packard Fusion microplate reader. Background correction of absorbance units was used to determine percent change relative to controls. […]

Structure (SMILES)	AC50	outcome
CCOP(=O)(OCC)OC(=CCl)c1ccc(Cl)cc1Cl	5.28 µM (active)	–
CCOP(=S)(OCC)O/N=C(\C#N)c1ccccc1	13.8 µM (active)	–
Cc1cc(C(C)(C)c2ccc(O)c(C)c2)ccc1O	–	inactive
OC(Cc1ccccc1Cl)(Cn1cncn1)C1(Cl)CC1 (centres undefined)	6.94 µM (active)	–
COC(=O)Nc1cccc(OC(=O)Nc2cccc(C)c2)c1	–	inactive
OC(Cc1ccccc1Cl)(Cn1[nH]cnc1=S)C1(Cl)CC1 (centres undefined)	–	inactive
COc1ccc(N)cc1	–	inactive
Oc1cccc(-c2ccccc2)c1	–	inactive
CCOCn1c(-c2ccc(Cl)cc2)c(C#N)c(Br)c1C(F)(F)F	–	inactive
CC(C)(C)c1ccccc1O	–	inactive
O=[N+]([O-])c1ccc(Nc2ccccc2)cc1	–	inactive
C[C@]12CC[C@@H](O)C[C@@H]1CC[C@@H]1[C@@H]2CC[C@]2(C)C(=O)CC[C@@H]12	1.98 µM (active)	–
CC(C)(COCC1CO1)COCC1CO1 (centres undefined)	–	inactive
CC(C)=CC1C(C(=O)OCc2cccc(Oc3ccccc3)c2)C1(C)C (centres undefined)	–	inactive
Cc1cc(Cl)ccc1O	–	inactive
Cc1ccccc1OP(=O)(Oc1ccccc1C)Oc1ccccc1C	–	inactive
CCC[CH2][Sn]([Cl])([Cl])[CH2]CCC	–	inactive
O=S1OC[C@@H]2[C@H](CO1)[C@]1(Cl)C(Cl)=C(Cl)[C@@]2(Cl)C1(Cl)Cl (some centres undefined)	–	inactive
CCCCCCCCCCCCN(C)C	–	inactive

Reference: PubChem BioAssay (EPA / NIEHS)
